According to PubChem BioAssay (NCATS):
Results filed as inconclusive are left out. Activity calls are given as the source filed them. Unless noted, the call rests on the fitted dose curve; in most records, active means well fitted curve in the direction sought with a large enough effect; inconclusive means small, poorly fitted or top-dose-only effect, or another doubt; inactive means no such curve, though single readings can be large; an effect the other way counts as inactive or inconclusive.

Legend:
[1] = Cell Viability - LYMP2-008 (AID 980);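 further: cells exposed to compound for 24 h at 37 °C; on the % scale 0 is the no-effect control and ±100 the full control effect; nearly all actives have a fitted effect of over 60% in size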
Summary of the method: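 Measured: ATP-dependent luminescence, proportional to viable cell number, in human lymphoblastoid cells treated 24 hr with compound in complete culture medium. Values are AC50s from Hill-equation modelling of qHTS titrations.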

[2] = Cell Viability - LYMP2-010 (AID 981); further: on the % scale 0 is the no-effect control and ±100 the full control effect; nearly all actives have a fitted effect of over 55% in size
Summary of the method: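 This 24 hr viability screen uses LYMP2-010 lymphoblastoid cells, quantifies ATP via luciferase luminescence, and derives AC50 from Hill fits of qHTS concentration-response data.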

[3] = Cell Viability - LYMP2-014 (AID 983);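 further: series mostly up to about 92 µM; cells exposed to compound for 24 h at 37 °C; plate controls were DMSO only for no effect and 92 µM tetraoctylammonium bromide for full effect; nearly all actives have a fitted effect of over 50% in size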
Summary of the method: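 Quantitative HTS in lymphoblastoid cells: 24 hr compound exposure, then CellTiter-Glo ATP luminescence. Positive control was tetraoctylammonium bromide, 6.4pM to 92 uM.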

[4] = Cell Viability - LYMP2-016 (AID 984); further: on the % scale 0 is the no-effect control and ±100 the full control effect; nearly all actives have a fitted effect of over 55% in size
Summary of the method: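 Acute toxicity in a Coriell human lymphoblastoid line is scored as loss of intracellular ATP over 24 h of treatment in complete medium. CellTiter-Glo signal is fitted across concentrations with the Hill equation to give AC50.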

[5] = Cell Viability - LYMP2-018 (AID 985);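 further: plate controls were DMSO only for no effect and tetraoctylammonium bromide at 92 µM for full effect; nearly all actives have a fitted effect of over 50% in size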
Summary of the method: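 In this qHTS viability assay, cells are treated for 24 hr and cellular ATP is quantified by luciferase-based luminescence, with tetraoctylammonium bromide as positive control.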

[6] = Cell Viability - LYMP2-022 (AID 987);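 further: 0% = DMSO alone and full effect = tetraoctylammonium bromide at 92 µM; nearly all actives have a fitted effect of over 55% in size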
Summary of the method: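 In this qHTS cytotoxicity screen, compound titrations were incubated 24 hr at 37 C with human lymphoblastoid cells in complete medium. Luciferase-based ATP luminescence provided the viability signal.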

[7] = Cell Viability - LYMP2-026 (AID 989);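 further: cells exposed to compound for 24 h at 37 °C; on the % scale 0 is the no-effect control and ±100 the full control effect; nearly all actives have a fitted effect of over 50% in size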
Summary of the method: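 Acute toxicity screen in complete culture medium, with 24 hr compound exposure at 37 C. Viability read as cellular ATP via luciferase reaction, with tetraoctylammonium bromide (6.4pM to 92 uM) as positive control.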

[8] = Cell Viability - LYMP1-002 - Assay at 24 hr (AID 993); further: on the % scale 0 is the no-effect control and ±100 the full control effect
Summary of the method: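 Viability was judged from intracellular ATP using a luciferase read-out, following a 24-hour compound incubation at 37 C of lymphoblastoid cells seeded at 2500 per well. Concentration-response data were fitted to the Hill equation for AC50.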

[9] = Cell Viability - LYMP1-002 - Assay at 40 hr (AID 994);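 further: 0% = DMSO only and full inhibition = 92 µM tetraoctylammonium bromide; nearly all actives have a fitted effect of over 60% in size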
Summary of the method: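 Concentration-dependent ATP loss after 40 hr treatment at 37 C defined toxicity; AC50 values were obtained by fitting the standard Hill equation.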

[10] = qHTS Assay for Identification of Small Molecule Inducers of Hypoxia Response (AID 2120; active means well fitted curve in the direction sought with a large enough effect in the signal ratio, with a control signal flat, not every such curve was filed as active; the % refers to the signal ratio; further: 0% is about no effect)
Summary of the method: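 HRE-bla ME-180, 2500 cells/well, 0.5% dialyzed FBS medium; cpd titration, 17 h 37 degrees C; CCF4 2.5 h RT; Ex 405, Em 460/530 ratio -> %Activity, AC50.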

[11] = biological target: Estrogen receptor (Homo sapiens) (UniProt P03372); experiment: qHTS assay for small molecule antagonists of estrogen receptor alpha signaling (AID 588513; active means well fitted curve in the direction sought with a large enough effect in the signal ratio, with a control signal flat, not every such curve was filed as active; the % refers to the signal ratio; further: on the % scale 0 is the no-effect control and ±100 the full control effect)
Summary of the method: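 Cells were plated at 5000/well and incubated 4 h at 37 C. Compounds were added as 1:2 dilution series, duplicates. 17-beta-estradiol (0.5nM final) was added for 18 h before CCF4 detection.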

[12] = biological target: Androgen receptor (Homo sapiens) (UniProt P10275); experiment: qHTS assay for small molecule agonists of androgen receptor signaling (AID 588515; active means well fitted curve in the direction sought with a large enough effect in the signal ratio, with a control signal flat; the % refers to the signal ratio; further: on the % scale 0 is the no-effect control and ±100 the full control effect); details: AR-UAS-bla HEK293, beta-lactamase ratio, agonist 16 h; stronger effect = higher value
Summary of the method: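 Stimulation of an AR-responsive β-lactamase reporter in GripTite HEK293 cells was measured after 16 h compound exposure at 37 °C, via CCF4 fluorescence after 2 h RT. EC50 from Hill fits, normalized to R1881 at 30 nM.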

[13] = biological target: Androgen receptor (Homo sapiens) (UniProt P10275); experiment: qHTS assay for small molecule antagonists of androgen receptor signaling (AID 588516; active means well fitted curve in the direction sought with a large enough effect in the signal ratio, with a control signal flat, not every such curve was filed as active; the % refers to the signal ratio; further: on the % scale 0 is the no-effect control and ±100 the full control effect)
Summary of the method: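 Antagonist-mode qHTS: inhibition of R1881 (10 nM)-driven beta-lactamase expression in GripTite HEK 293 cells is measured after 16 h; values are Hill-derived IC50s normalized between R1881 and DMSO wells.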

[14] = biological target: Bile acid receptor (Homo sapiens) (UniProt Q96RI1); experiment: qHTS assay for small molecule antagonists of farnesoid X receptor signaling (AID 588526; calls by dose curve; further: on the % scale 0 is the no-effect control and ±100 the full control effect)
Summary of the method: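 Antagonist mode: titrated compounds tested against chenodeoxycholic acid stimulation (normalized to 50 uM CDCA and DMSO) in GeneBLAzer HEK293T cells for 16 h. Beta-lactamase read by CCF4 fluorescence; IC50 from Hill fits.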

[15] = biological target: Glucocorticoid receptor (Homo sapiens) (UniProt P04150); experiment: qHTS assay for small molecule antagonists of glucocorticoid receptor signaling (AID 588533; active means well fitted inhibition curve with a large enough effect in the signal ratio, with a control signal flat, not every such curve was filed as active; the % refers to the signal ratio; further: on the % scale 0 is the no-effect control and ±100 the full control effect)
Summary of the method: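 Antagonist-mode qHTS: compound titrations added to GRE-bla HeLa cells, then dexamethasone 2 nM final; 18 h, 37 C. CCF4 FRET fluorescence normalized to dexamethasone and DMSO; IC50 from Hill fit.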

[16] = biological target: Vitamin D3 receptor (Homo sapiens) (UniProt P11473); experiment: qHTS assay for small molecule antagonists of vitamin D receptor signaling (AID 588541; calls by dose curve)
Summary of the method: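 VDR-UAS-bla HEK293T cells in 2% charcoal-stripped FBS were stimulated with 1-alpha,25-dihydroxyvitamin D3 (3 nM final) plus compound for 16 h at 37 C. The beta-lactamase CCF4 readout was normalized to 50 nM agonist and DMSO, and Hill fits gave IC50.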

[17] = biological target: Vitamin D3 receptor (Homo sapiens) (UniProt P11473); experiment: qHTS assay for small molecule agonists of vitamin D receptor signaling (AID 588543; calls by dose curve;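 further: 0% = DMSO basal and 100% = reference agonist control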)
Summary of the method: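 qHTS in agonist mode: compound titrations stimulate a VDR-driven β-lactamase reporter in HEK293T cells over 16 h at 37 °C. Response normalized to 50 nM 1α,25-dihydroxyvitamin D3 = 100%, DMSO = 0%; Hill fitting gives EC50 and maximal response.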

[18] = biological target: Thyroid hormone receptor beta (Homo sapiens) (UniProt P10828); experiment: qHTS assay for small molecule agonists of thyroid hormone receptor beta signaling (AID 588545; calls by dose curve)
Summary of the method: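 In this cell-based screen, titrated compounds act on HEK 293 cells held in medium with 2% charcoal/dextran FBS, NEAA and pyruvate for 18 hrs at 37 C. Responses are expressed relative to T3 (10 nM) as 100% and basal DMSO as 0%.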

[19] = qHTS assay for small molecule antagonists of retinoid X receptor alpha signaling (AID 588546; active means well fitted inhibition curve with a large enough effect in the signal ratio, with a control signal flat, not every such curve was filed as active; the % refers to the signal ratio); details: HEK293T RXRa-UAS-bla, beta-lactamase ratio, antagonist mode; measured here: W530 green channel, cytotoxicity proxy
Summary of the method: (§1)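 Beta-lactamase reporter inhibition, read as CCF4 fluorescence ratio (ex 405, em 460/530 nm) after 2 h at RT. HEK293T UAS-bla cells, 2500/well, were stimulated with 9-cis-RA at 500 or 100 nM final alongside test compound for 18 h at 37 C.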

[20] = biological target: Retinoic acid receptor RXR-alpha (Homo sapiens) (UniProt P19793); experiment: as above; details: HEK293T RXRa-UAS-bla, beta-lactamase ratio, antagonist mode
Summary of the method: as §1

[21] = biological target: Thyroid hormone receptor beta (Homo sapiens) (UniProt P10828); experiment: qHTS assay for small molecule antagonists of thyroid hormone receptor beta signaling (AID 588547; active means well fitted inhibition curve with a large enough effect in the signal ratio, with a control signal flat, not every such curve was filed as active; the % refers to the signal ratio); details: TR-UAS-bla HEK293, beta-lactamase ratio, antagonist mode, 18 h
Summary of the method: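 TR-UAS-bla GripTite HEK293 cells in 2% charcoal/dextran FBS medium; compounds 0.59 nM to 92 uM with T3 at 0.4nM final, 18 h at 37 C. Beta-lactamase read by CCF4 fluorescence (460/530 nm); Hill fits gave IC50 and efficacy.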

[22] = biological target: Voltage-gated inwardly rectifying potassium channel KCNH2 (Homo sapiens) (UniProt Q12809); experiment: qHTS Assay for Small Molecule Inhibitors of the Human hERG Channel Activity (AID 588834);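 further: U2OS cells transduced with hERG by BacMam; top concentration of the series differs between compounds; on the % scale 0 is the no-effect control and ±100 the full control effect; lower thallium flux fluorescence means stronger hERG block; nearly all actives have a fitted effect of over 50% in size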
Summary of the method: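 Cells were infected with hERG-BacMam virus for 4 hrs at room temperature, grown overnight, then seeded at 2000/well. After dye loading and roughly 10 min compound treatment, thallium influx was triggered and fluorescence recorded.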

[23] = qHTS assay for small molecule activators of the p53 signaling pathway (AID 651743; active means well fitted activation curve with a large enough effect in the signal ratio, not every such curve was filed as active; the % refers to the signal ratio; further: series mostly up to about 92 µM; % of control where 0% means no effect); details: HCT-116 p53RE-bla, beta-lactamase FRET ratio, 16 h; activation: stronger effect = higher value
Summary of the method: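 Reporter: beta-lactamase driven by p53 response elements, stably integrated in HCT-116 cells. Cells seeded at 4,000/well, 5 h preincubation, compound (DMSO) 16 h at 37 C; B/G FRET substrate 2 h RT; fluorescence intensity read.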

Androgen receptor (Homo sapiens), sequence (P10275 whole entry, looked up): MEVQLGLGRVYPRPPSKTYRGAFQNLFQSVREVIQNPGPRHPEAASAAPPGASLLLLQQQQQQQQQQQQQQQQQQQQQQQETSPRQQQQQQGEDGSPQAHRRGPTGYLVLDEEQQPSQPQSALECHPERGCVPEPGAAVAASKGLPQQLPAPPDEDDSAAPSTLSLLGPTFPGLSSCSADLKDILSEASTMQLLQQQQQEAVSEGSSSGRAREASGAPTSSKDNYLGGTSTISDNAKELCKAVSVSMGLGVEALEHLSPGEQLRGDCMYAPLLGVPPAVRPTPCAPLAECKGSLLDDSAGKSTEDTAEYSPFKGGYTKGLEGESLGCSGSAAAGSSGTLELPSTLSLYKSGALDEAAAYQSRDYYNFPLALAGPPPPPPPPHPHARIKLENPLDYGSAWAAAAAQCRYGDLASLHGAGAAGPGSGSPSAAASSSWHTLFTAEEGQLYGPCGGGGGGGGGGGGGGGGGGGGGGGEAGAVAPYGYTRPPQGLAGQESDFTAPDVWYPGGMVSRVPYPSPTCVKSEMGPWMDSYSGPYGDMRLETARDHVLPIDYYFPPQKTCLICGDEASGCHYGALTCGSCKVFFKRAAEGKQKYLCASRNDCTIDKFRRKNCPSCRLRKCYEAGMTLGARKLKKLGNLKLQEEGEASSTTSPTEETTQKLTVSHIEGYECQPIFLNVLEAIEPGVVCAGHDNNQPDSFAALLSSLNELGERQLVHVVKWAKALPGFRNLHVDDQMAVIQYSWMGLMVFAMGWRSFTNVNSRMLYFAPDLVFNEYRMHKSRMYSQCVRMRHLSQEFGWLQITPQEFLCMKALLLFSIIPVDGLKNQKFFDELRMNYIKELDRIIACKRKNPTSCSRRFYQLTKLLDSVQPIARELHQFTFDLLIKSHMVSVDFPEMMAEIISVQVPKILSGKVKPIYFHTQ
Thyroid hormone receptor beta (Homo sapiens), sequence (P10828 whole entry, looked up): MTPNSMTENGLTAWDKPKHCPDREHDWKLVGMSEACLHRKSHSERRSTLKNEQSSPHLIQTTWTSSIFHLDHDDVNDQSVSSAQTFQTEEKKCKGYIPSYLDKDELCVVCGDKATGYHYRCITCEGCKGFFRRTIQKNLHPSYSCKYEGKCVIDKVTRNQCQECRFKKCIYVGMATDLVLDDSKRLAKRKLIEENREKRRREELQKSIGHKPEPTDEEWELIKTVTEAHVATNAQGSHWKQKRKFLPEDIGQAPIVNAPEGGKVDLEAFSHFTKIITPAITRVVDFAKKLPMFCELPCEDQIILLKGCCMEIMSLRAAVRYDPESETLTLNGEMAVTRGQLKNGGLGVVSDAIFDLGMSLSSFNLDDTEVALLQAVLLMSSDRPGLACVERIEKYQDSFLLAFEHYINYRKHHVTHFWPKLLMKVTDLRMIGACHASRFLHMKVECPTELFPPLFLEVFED
Vitamin D3 receptor (Homo sapiens), sequence (P11473 whole entry, looked up): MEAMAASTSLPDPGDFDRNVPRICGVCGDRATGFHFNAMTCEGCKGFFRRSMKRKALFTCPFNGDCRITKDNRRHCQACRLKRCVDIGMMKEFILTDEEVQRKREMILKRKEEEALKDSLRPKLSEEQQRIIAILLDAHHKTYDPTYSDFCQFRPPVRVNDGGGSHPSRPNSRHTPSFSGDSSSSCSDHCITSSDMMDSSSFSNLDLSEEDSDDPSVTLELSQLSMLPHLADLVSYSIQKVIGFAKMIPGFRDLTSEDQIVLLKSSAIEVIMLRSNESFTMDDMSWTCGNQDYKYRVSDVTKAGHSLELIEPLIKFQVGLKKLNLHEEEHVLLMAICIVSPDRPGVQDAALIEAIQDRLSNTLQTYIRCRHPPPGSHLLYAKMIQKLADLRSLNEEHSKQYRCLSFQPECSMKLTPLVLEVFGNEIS
Estrogen receptor (Homo sapiens), sequence (P03372 whole entry, looked up): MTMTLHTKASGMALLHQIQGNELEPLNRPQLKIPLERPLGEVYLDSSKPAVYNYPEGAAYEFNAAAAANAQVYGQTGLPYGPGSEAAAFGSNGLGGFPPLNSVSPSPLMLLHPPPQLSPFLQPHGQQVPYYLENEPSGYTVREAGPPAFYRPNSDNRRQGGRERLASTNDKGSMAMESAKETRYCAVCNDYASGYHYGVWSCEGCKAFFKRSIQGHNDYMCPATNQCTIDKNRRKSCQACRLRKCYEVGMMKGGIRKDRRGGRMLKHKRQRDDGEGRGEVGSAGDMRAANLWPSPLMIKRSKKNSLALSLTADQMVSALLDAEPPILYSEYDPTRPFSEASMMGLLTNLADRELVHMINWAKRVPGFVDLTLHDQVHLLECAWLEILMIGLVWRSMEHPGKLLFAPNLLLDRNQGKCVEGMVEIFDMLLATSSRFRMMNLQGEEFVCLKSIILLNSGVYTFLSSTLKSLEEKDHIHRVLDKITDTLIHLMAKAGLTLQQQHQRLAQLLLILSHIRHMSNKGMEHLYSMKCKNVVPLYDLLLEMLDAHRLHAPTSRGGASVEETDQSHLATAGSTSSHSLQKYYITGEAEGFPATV
Voltage-gated inwardly rectifying potassium channel KCNH2 (Homo sapiens), sequence (Q12809 whole entry, looked up): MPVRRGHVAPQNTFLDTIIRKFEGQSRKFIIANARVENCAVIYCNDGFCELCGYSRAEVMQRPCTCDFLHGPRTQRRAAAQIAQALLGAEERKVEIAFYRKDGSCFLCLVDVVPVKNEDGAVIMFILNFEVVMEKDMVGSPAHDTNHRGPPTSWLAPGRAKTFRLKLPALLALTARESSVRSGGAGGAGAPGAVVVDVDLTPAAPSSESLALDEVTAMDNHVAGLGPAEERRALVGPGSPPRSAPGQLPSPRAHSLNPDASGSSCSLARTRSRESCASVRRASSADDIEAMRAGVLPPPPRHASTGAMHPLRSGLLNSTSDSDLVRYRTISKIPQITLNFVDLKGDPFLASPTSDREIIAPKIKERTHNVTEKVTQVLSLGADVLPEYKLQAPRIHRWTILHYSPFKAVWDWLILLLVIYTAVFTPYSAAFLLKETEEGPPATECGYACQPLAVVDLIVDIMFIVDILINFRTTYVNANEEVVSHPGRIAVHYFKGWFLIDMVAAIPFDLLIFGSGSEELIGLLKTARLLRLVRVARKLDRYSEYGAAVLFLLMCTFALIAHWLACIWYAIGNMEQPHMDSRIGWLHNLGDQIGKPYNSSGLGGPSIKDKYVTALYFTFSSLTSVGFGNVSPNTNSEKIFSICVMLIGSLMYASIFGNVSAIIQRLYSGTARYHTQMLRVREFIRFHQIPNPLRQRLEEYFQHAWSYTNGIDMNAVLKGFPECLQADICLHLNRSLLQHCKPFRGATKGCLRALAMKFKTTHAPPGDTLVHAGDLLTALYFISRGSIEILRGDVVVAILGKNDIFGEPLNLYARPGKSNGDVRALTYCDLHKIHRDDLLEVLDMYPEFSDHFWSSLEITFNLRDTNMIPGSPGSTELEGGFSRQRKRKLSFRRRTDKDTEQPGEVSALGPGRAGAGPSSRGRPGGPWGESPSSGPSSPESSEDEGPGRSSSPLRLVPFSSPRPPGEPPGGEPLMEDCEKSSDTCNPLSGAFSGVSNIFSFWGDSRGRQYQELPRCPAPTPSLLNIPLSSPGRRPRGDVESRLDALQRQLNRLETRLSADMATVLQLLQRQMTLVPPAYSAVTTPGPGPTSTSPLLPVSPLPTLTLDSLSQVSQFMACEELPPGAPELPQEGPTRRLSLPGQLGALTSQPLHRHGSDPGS
Retinoic acid receptor RXR-alpha (Homo sapiens), sequence (P19793 whole entry, looked up): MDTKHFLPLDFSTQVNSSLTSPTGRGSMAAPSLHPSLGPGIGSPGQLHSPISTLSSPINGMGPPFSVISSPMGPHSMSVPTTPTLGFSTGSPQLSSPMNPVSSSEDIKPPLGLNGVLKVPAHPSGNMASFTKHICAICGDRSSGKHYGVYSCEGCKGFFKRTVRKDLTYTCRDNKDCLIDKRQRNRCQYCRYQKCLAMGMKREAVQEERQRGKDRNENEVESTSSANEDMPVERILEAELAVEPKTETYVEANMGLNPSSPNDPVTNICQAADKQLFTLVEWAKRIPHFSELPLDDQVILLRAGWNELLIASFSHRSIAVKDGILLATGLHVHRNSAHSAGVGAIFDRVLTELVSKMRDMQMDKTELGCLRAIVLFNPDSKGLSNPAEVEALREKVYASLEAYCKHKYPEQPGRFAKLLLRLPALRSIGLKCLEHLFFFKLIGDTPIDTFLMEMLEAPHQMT
Bile acid receptor (Homo sapiens), sequence (Q96RI1 whole entry, looked up): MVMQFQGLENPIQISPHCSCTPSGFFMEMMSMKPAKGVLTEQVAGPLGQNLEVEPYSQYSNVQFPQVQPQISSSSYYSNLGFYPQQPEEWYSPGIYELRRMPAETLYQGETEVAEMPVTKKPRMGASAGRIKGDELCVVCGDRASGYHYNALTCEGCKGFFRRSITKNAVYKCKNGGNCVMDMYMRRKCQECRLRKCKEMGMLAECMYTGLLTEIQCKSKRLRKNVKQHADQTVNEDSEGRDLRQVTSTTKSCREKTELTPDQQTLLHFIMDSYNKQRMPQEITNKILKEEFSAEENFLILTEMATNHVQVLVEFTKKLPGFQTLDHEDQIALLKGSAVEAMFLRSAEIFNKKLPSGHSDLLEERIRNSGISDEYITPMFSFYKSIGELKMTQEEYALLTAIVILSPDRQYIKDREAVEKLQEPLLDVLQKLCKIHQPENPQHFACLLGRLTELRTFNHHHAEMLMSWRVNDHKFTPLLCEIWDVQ

CC1=C2[C@H](/C=C(\C)C(=O)O)CC[C@@H](C)[C@H]2CC1
26.2%: max response [19]
inactive: Potency [1] | Potency [2] | Potency [3] | Potency [4] | Potency [5] | Potency [6] | Potency [7] | Potency [8] | Potency [9] | outcome [10] | Potency [11] | activation [12] -0.457% | outcome [13] | outcome [14] | Potency [15] | outcome [16] | outcome [17] | outcome [18] | max response [20] -25.2% | activity change % (negative = inhibition) [21] 11.8% | Potency [22] | activation [23] -7.78%
